From PubChem BioAssay AID2732 (Emory University Molecular Libraries Screening Center, 2010)
The whole screen tested about 220,000 compounds, of which about 8,200 (3.7%) were called active.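 Rule for the calls: active = compounds that reduced the stress-induced luciferase reporter signal by more than about 70% of percent inhibition (limit read from the data); inactive = the rest.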 For the sample, actives were picked, then their nearest neighbours and some compounds at random.

test: blockers of ER-stress CHOP reporter expression – cell-based, unfolded protein response, luciferase reporter, primary screen (AID 2732); conditions: CHO-K1 CHOP-promoter luciferase, tunicamycin-induced, 15-18 h; at 10 µM; active compounds read high;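 note: 0% = tunicamycin plus vehicle and 100% = wells without tunicamycin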

| SMILES | inhibition |
| --- | --- |
| O=[N+]([O-])c1cccc(-c2nnc3c4ccccc4c4ccccc4n23)c1 | 96.5% (active) |
| CCc1c(C)nc2c(-c3ccccc3)c(C)nn2c1Nc1ccc(NC(C)=O)cc1 | 17.3% (inactive) |
| CCOC(=O)c1c(-c2cccc(N)c2)cn2ccccc12 | 20% (inactive) |
| Nc1cccc(S(=O)(=O)Nc2ccc(SC(F)F)cc2)c1 | 6.78% (inactive) |
| O=C(O)COc1ccc(-c2nccc(-c3cccs3)n2)cc1 | 73.8% (active) |
| N#Cc1c(NCCO)ccc([N+](=O)[O-])c1NCCO | 14.8% (inactive) |
| O=C(CNS(=O)(=O)c1cccc(C(F)(F)F)c1)Nc1ccccc1F | -2.12% (inactive) |
| COc1cc(NC(=O)Nc2ccc(C)cc2)cc([N+](=O)[O-])c1 | 71.2% (active) |
| COc1ccc(OC)c(NC(=O)N[C@H](Cc2ccccc2)C(=O)NN)c1 | 17.5% (inactive) |
| Cc1ccc(Cn2c(SCC(=O)N/N=C/c3ccccc3OCC(=O)O)nc3ccccc32)cc1 | 19.7% (inactive) |
| CCOc1[nH]n(-c2ccc(Cl)cc2)c(=O)c1C=Nc1ccc(O)cc1 | 73.4% (active) |
| Clc1ccc(-c2cc(-c3ccccn3)on2)c(Cl)c1 | 63.3% (inactive) |
| Cc1nn(-c2ccccc2)c2sc(C(=O)N(Cc3ccco3)C(C)C(=O)NC(C)(C)C)cc12 (centres undefined) | 80.4% (active) |
| CC(C)=C1SC(N2CCN(c3ccc(C)c(Cl)c3)CC2)=NC1=O | 23.3% (inactive) |
| CC(O)c1nc2c(c(=O)n(C)c(=O)n2C)n1C (centres undefined) | 10.6% (inactive) |
| CN(CC(=O)Nc1ccc(S(=O)(=O)N2CCCC2)cc1)Cc1ccc(Cl)c(Cl)c1 | 25.8% (inactive) |
| CCOC(=O)c1c(NC(=S)NC(=O)c2ccco2)sc2c1CCCC2 | 85% (active) |
| O=c1c2ccccc2c(-c2ccc(Br)cc2)nn1Cc1ccccc1 | 36.9% (inactive) |
| Clc1ccc(Nc2nc(-c3cccs3)cs2)nc1 | 99.5% (active) |
| Cc1cccc(OCC(=O)NC(=S)Nc2ccccc2N2CCOCC2)c1 | 47.7% (inactive) |
| CCOC(=O)c1c(NC(=S)Nc2ccccc2C)sc2c1CCC2 | 34.1% (inactive) |
| O=C(CSCC(=O)Nc1cccc([N+](=O)[O-])c1)Nc1ccccc1 | -4.34% (inactive) |
| Cc1cc(NC(=O)CCC(=O)N(c2cccc(F)c2)C(C(=O)NC2CCCC2)c2ccncc2)no1 (centres undefined) | -6.58% (inactive) |
| CC1(C)CC(CNCCC(c2ccc(F)cc2)c2ccco2)CCO1 (centres undefined) | 10.6% (inactive) |
| COCCN(C(=S)Nc1cccc(Cl)c1C)C(C)c1ccco1 (centres undefined) | 42.5% (inactive) |

| SMILES | inhibition |
| --- | --- |
| Cc1ccc(C(=O)NNC2=Nc3cc([N+](=O)[O-])ccc3OC2)cc1 | -15.9% (inactive) |
| Cc1ccc(-c2csc(NC(=O)Cn3[nH]c(=O)c4ccccc4c3=O)n2)cc1 | 80% (active) |
| COc1ccc(/C=C/C(=O)Nc2cccnc2)cc1OC | 2.86% (inactive) |
| Cc1nnc(C)c2c(C)n(N)c(C)c12 | 13.9% (inactive) |
| C#CCO[C@@H]1C[C@H](n2cnc3c(=O)[nH]c(NC(=O)C(C)C)nc32)O[C@@H]1CO | -12.9% (inactive) |
| CCOC(=O)N/N=C1\CC(C)S(=O)(=O)c2ccc(Cl)cc21 (centres undefined) | -26.8% (inactive) |
| O=C(O)C(c1ccccc1)C1(O)CCCCC1 (centres undefined) | 3.7% (inactive) |
| O=C(O)Cc1csc(NC(=O)CSc2nnnn2-c2ccc(O)cc2)n1 | -5.01% (inactive) |
| NNC(=O)c1cccc(COCC(F)(F)C(F)F)c1 | -3.75% (inactive) |
| Cc1nc2ccccc2nc1N/N=C/c1ccc(O)cc1O | 74.5% (active) |
| COc1cccc(OC)c1CN(C)C(=O)c1cnccc1C(F)(F)F | 16.4% (inactive) |
| O=C(CCCl)Nc1ccc(S(=O)(=O)NCc2ccco2)cc1 | -12.6% (inactive) |
| Cn1c(CSCC(=O)Nc2ccccc2)nnc1SCc1ccccc1 | -6.7% (inactive) |
| Cn1c(=O)c2c(nc(SCC(=O)Nc3ccccc3N3CCCCC3)n2C)n(C)c1=O | 21.7% (inactive) |
| CC#CC[N+](C)(C)CCCCCC | -9.84% (inactive) |
| CN(C)c1ccc(/C=N/N(Cc2ccccc2)c2ccccc2)cc1 | 1.37% (inactive) |
| O=C(CCN1C(=O)c2ccccc2C1=O)NCCCn1ccnc1 | -1.9% (inactive) |
| NC(=O)c1c(NC(=O)CSc2nc(N)cc(=O)[nH]2)sc2c1CCCC2 | 15.3% (inactive) |
| CCOC(=O)c1c(NC(=S)NC)sc2c1CCCC2 | 14.4% (inactive) |
| Cc1nc2ccccc2cc1O | -6.19% (inactive) |
| CCn1nc(C)c(/C=N/NC(=O)Cc2ccc(Cl)cc2)c1C | 14.1% (inactive) |
| O=S(=O)(Nc1ccc(Cl)cn1)c1cnc(Cl)c(Br)c1 | 9.6% (inactive) |
| O=C(C(Cc1ccccc1)n1cccc1)N1CCN(C2CCCCC2)CC1 (centres undefined) | 72.6% (active) |
| O=C(NCc1ccc2c(c1)OCO2)c1sccc1Br | 8.42% (inactive) |
